Not all results are given here.
aSyn 5UTR act: Activators working through SNCA 5'UTR binding (MLPCN); alpha-synuclein 5'UTR reporter, activators screen; 300,000 tested, 7.1% active; activity score, % (tested at 7.5 µM), hits read low; in the data active = activity score below about -60%
* = called active by the depositor.

SMILES | aSyn 5UTR act
Cc1ccc(C(=O)c2oc3ccccc3c2N)cc1 | -66.0*
Cc1ccc(CC(=O)Nc2ccc(Cl)cn2)cc1 | -101.1*
COc1ccc(-c2cn3cccc(C)c3n2)cc1F | -149.1*
CC(=O)Nc1sc(N/N=C\c2ccc(O)cc2)nc1-c1cccs1 | -100.0*
Nc1c2c(=O)oc(-c3ccccc3)cc2nn1-c1ccccc1 | -181.5*
O=C(NC(=S)NCCc1ccccn1)c1ccccc1 | -106.2*
CN1c2ccsc2/C(=N/Nc2ccc(F)cc2)CS1(=O)=O | -187.0*
Cn1cccc1C1C=C(c2ccc(C(C)(C)C)cc2)Nc2ncnn21 (stereo not drawn) | -114.5*
CCSc1nc2c(cnn2-c2ccccc2)c(=O)n1N | -105.4*
CCC(NC(=O)c1ccccc1NC(=O)c1ccc(OC)cc1)C(=O)N1CCCC1 (stereo not drawn) | -69.3*
COc1ccc(CNc2nc3ccccc3n2C)c(OC)c1 | -87.8*
COc1ccc(-c2cc(C(=O)N3CCCCC3)no2)cc1OC | -111.7*
O=C(/C=C/c1cccs1)Nc1ccncc1 | -126.1*
COc1ccc(/C=C/c2cc(=O)c3cc(Cl)ccc3o2)cc1 | -253.4*
NC(=O)C1CCN(C(=O)CCSc2ccccc2)CC1 | -102.8*
CCN1CCN(Cc2ccc(NC(=O)c3ccc(C)c(NC(=O)N4CCNC4=O)c3)cc2C(F)(F)F)CC1 | 59.5
O=C(Cc1cccs1)Nc1ccc(-c2nc3ccccc3[nH]2)cc1 | -263.4*
Brc1ccccc1-c1nnc(SCc2nc3ccccc3s2)o1 | -243.6*
O=C(/C=C1\NC2(CCCC2)Cc2ccccc21)C(=O)N/N=C/c1ccccc1O | 74.3
O=C(c1ccc(-c2ccc([N+](=O)[O-])cc2Cl)o1)N1CCOCC1 | -134.6*
Cc1ccc(NC(=O)CSc2nnc(-c3cccs3)o2)cc1S(=O)(=O)N(C)C | -164.3*
COc1cccc(NC(=O)c2sc3nc4n(c(=O)c3c2C)CCC4)c1 | -113.5*
O=C(NC1CCCC1)c1noc2c1CCCCC2 | -134.5*
COc1ccc(NC(=O)C(=O)c2cn(CC(=O)N3CCCC3)c3ccccc23)cc1 | 104.6
c1ccc(-c2csc(N3CCN(c4ccccn4)CC3)n2)cc1 | -77.5*
SMILES | aSyn 5UTR act
COc1ccc(CNC(=O)Cc2cccs2)cc1 | -70.1*
Cc1ccc2oc(Nc3nc(C)c(C)c(C)n3)nc2c1 | -99.4*
O=C(Nc1ccc2c(c1)oc1ccccc12)C1CC1 | -138.3*
O=C(Nc1cnn(Cc2ccccc2)c1)c1nc2ncccn2n1 | -66.2*
Cn1c(NNC(=O)c2ccccc2F)cc(=O)n(C)c1=O | 45.7
O=C(N/N=C1\CCCc2ccccc21)c1ccc([N+](=O)[O-])cc1 | -82.4*
CCc1ccc(S(=O)(=O)/N=C2\C=C(Nc3ccc(O)cc3)C(=O)c3ccccc32)cc1 | 101.4
O=C(CSc1ncc(-c2ccc(F)cc2)n1Cc1ccco1)Nc1ccc2c(c1)OCO2 | -150.5*
COc1ccc(OCc2cc(C(=O)N(C)CCC3CCOCC3)no2)c(Cl)c1 | -75.5*
CCCCN1CC(O)=C(c2nc3ccccc3s2)C1=N | -167.4*
O=C(OCc1ccc(C(=O)c2ccccc2)cc1)c1cccc(-c2nnc(-c3ccccc3)o2)c1 | -79.8*
COc1ccc2oc(C(=O)N3CCCc4ccccc43)c(C)c2c1 | -90.9*
Cc1ccc(-n2c(C)cc(/C=c3/sc4nc5ccccc5n4c3=O)c2C)cc1 | 66.7
CCC1CCCCN1CCCNC(=O)c1ccc2nc(N3CCC(C)CC3)sc2c1 (stereo not drawn) | -291.8*
O=C1CCCc2nc3c(cc21)C(O)Oc1c-3ccc2ccccc12 (stereo not drawn) | -117.7*
COc1ccc(-c2nc(N/N=C(\C)c3ccc(O)cc3)c3ccccc3n2)cc1 | -91.6*
Cc1cccc(NC(=O)/C=C/c2ccc([N+](=O)[O-])s2)c1 | -223.6*
Cc1ccc2nc3sc(C(=O)NCc4ccco4)c(N)c3cc2c1 | -126.5*
Cc1ccc(/C=N/n2cc(-c3ccccc3)[nH]c2=S)s1 | -169.4*
NC(=O)c1ccsc1NC(=O)c1ccc(S(=O)(=O)N2CCCC2)cc1 | -102.7*
C(=N\N1CCN(c2ccccc2)CC1)/c1ccccc1 | -122.8*
Cc1ccc(-c2nn(-c3ccccc3)cc2C=C2C(=O)CC(C)(C)CC2=O)cc1 | -94.0*
Cc1ccc(NC(=O)C2COc3ccccc3O2)cc1 (stereo not drawn) | -153.6*
N/C(CS(=O)(=O)c1ccccn1)=N\OC(=O)c1ccccc1Cl | -114.3*
Cc1cc(C(=O)N/N=C/c2cccc3ccccc23)c(C)o1 | -62.0*
SMILES | aSyn 5UTR act
Cc1ccc(Nc2nc(CSc3nnc(-c4ccccc4C)n3C)cs2)cc1 | -93.3*
COc1ccc2cc(/C=C/C(=O)c3ccco3)c(Cl)nc2c1 | -78.0*
CC1CCCN(C(=S)Nc2ccc(Nc3ccccc3)cc2)C1 (stereo not drawn) | -123.2*
CCOC(=O)c1cnc(SCc2ccc(C)cc2)nc1N | -179.4*
COc1ccccc1NC(=O)c1coc(=O)c(Br)c1 | -63.2*
Clc1ccc(Cl)c2sc(N3CCOCC3)nc12 | -66.1*
COc1cc(SC)ccc1C(=O)NCC1CCCCC1 | -67.2*
Cc1ccc(CNC(=O)c2ccc(Cn3cc(-c4ccc(C)cc4)nc3-c3ccncc3)cc2)cc1 | -176.6*
COc1ccc2cc(CCC(C)=O)ccc2c1 | -126.2*
Cc1cccc(-c2noc(Cc3ccccc3)n2)c1 | -169.5*
ClCc1csc(N/N=C/c2cccs2)n1 | -72.1*
COc1cccc(OCc2cc(C(=O)N(C)Cc3nc(C)cs3)no2)c1 | -112.5*
Cc1ccc(NC(=O)c2ccc(NCCCN3CCC(C)CC3)c([N+](=O)[O-])c2)c(C)c1 | -63.2*
Nc1ccccc1NC(=O)c1ccccc1N | -139.0*
CC(C)Oc1ccc(C(=O)Nc2ccc(NC(=O)c3ccco3)c(Cl)c2)cc1 | -106.0*
Cc1cccc(Nc2ccc([N+](=O)[O-])cn2)c1 | -87.2*
Cc1ccccc1OCc1occc1C(=O)Nc1cccc(-n2cnnn2)c1 | -91.5*
Cc1ccc(C(=O)N2C(=O)C(c3ccccc3)Oc3ccccc32)cc1 (stereo not drawn) | 92.8
CCCCN1C(=O)Cc2c1nc(N)c1c(N)nc(N(CCC)CCC)c(C#N)c21 | 54.8
CCOc1ccc(-c2nnc(SCC(=O)N3CCCC3)o2)cc1 | -101.3*
c1ccc(CSc2nccc(-c3ccco3)n2)cc1 | -81.5*
Cc1ccsc1C(=O)NCCc1nnc2ccccn12 | -77.9*
COc1cccc(CNc2nc3ccccc3n2C)c1O | -93.7*
COc1ccc(N/C=C\C(=O)c2ccc3c(c2)OCO3)cc1 | -263.9*
Clc1nnc(NN=C2CCCC2)c2ccccc12 | -193.6*
SMILES | aSyn 5UTR act
Cc1ccc(-c2nc3ccccc3s2)cc1NC(=O)c1ccc2c(c1)OCO2 | -76.2*
FC(F)(F)c1cccc(-c2nc(-c3ccncc3)no2)c1 | -191.0*
CN(C)S(=O)(=O)c1ccc(-c2cn3ccccc3n2)cc1 | -193.7*
CC(=O)c1ccc(NC(=O)c2cnn3ccccc23)cc1 | 78.9
COc1cccc(-c2nnc(N(C)C(=O)C3CCOC3)s2)c1 (stereo not drawn) | -71.1*
COc1ccc(-c2cc(COc3ccccc3)on2)cc1 | -132.0*
O=C(CSc1nc2ccccc2o1)N/N=C/c1ccco1 | -81.6*

Source: PubChem BioAssay
